# A selection: hits, their analogues and other compounds. The true share with any hit is near 7.5%.
# Rab9 promoter act = activators of Rab9 promoter; Huh7 Rab9 promoter-luciferase reporter, luminescence, 24 h; Potency, µM (doses to about 9.22 µM), for inactives: at the highest dose activation, negative = inhibition, actives largely listed as activators; 2.8% of 320,000 active; AID 485297; also: % of control where 0% means no effect; nearly all actives have a fitted effect of over 60% in size
#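 Cells were plated at 1500 per well in reduced-serum medium with 10% FBS and left 2 h. Compound in DMSO was then added for 24 h at 37 °C. Reporter signal was read by luminescence after 10 min with luciferase detection reagent.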
# NPC1 prom act = activators of NPC1 promoter; Huh7 NPC1 promoter luciferase reporter, 24 h; Potency, µM (doses to about 9.22 µM), inactives show top-dose activation, usual class: activators; 2.4% of 320,000 active; AID 485313; also: % of control where 0% means no effect; nearly all actives have a fitted effect of over 60% in size
#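 Luminescence read-out of NPC1 promoter-driven luciferase in stably transfected Huh7 cells; compounds delivered in DMSO and left 24 h at 37C, 5% CO2, qHTS titration format.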
# SMN2 splice up = increases expression of the SMN2 splice variant. HEK293 SMN2-luciferase splicing reporter, luminescence, 30-36 h. Potency, µM (highest dose often 46.1 µM), without a hit: at the highest dose activity change, positive = activation, usual class: activators. 2.8% of 210,000 active. AID 1458; also: % of control where 0% means no effect; nearly all actives have a fitted effect of over 55% in size
#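 HEK293 cells carry an SMN2 […]–luciferase reporter in which exon 7 inclusion puts luciferase in frame. Cells were plated 10-12 h before compound addition, then incubated 30-36 h at 37C. ONE-Glo luminescence was read; sodium butyrate at 4.5 mM final served as control.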
# FLuc counter = firefly luciferase modulation, counter-screen for miR-21 project; P08659; purified FLuc, Km substrates, luminescence inhibition; Potency, µM (titrated, usually from 57.5 µM), without a hit: at the highest dose activity change, negative = inhibition, most hits filed as inhibitors; 6.9% of 360,000 active;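 also: plate controls were vehicle for no effect and reference inhibitor for full effect; nearly all actives have a fitted effect of over 55% in size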
# Target sequence (P08659 whole entry, looked up): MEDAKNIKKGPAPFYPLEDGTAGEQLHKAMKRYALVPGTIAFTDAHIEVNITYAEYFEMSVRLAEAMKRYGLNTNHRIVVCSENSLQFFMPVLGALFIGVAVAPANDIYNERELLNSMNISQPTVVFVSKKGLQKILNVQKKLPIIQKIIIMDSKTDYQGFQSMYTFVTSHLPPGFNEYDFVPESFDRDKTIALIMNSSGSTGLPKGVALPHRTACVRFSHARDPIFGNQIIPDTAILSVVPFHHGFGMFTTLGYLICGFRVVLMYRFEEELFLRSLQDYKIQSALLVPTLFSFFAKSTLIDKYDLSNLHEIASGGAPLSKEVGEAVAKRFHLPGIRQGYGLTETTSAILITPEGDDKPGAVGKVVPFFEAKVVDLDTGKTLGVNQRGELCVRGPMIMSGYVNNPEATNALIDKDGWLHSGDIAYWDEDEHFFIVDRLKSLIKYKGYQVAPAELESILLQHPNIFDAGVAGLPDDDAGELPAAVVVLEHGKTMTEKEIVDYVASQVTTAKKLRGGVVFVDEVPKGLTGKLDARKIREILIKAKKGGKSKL
#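 Purified P. pyralis luciferase, 10 nM final, with Km-level 10 uM D-luciferin and 10 uM ATP in 50 mM Tris acetate pH 7.5, 10 mM Mg acetate, 0.01% Tween-20, 0.05% BSA; 6-point qHTS titration about 60 µM downward; luminescence read.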
# Luc counter = counter-screen: inhibitors of Kinase-Glo firefly luciferase. Q27757. Kinase-Glo luciferase, ATP luminescence, 8 min. Potency, µM (titrated, usually from 38.3 µM), for inactives: top-dose activity change, negative = inhibition, most hits filed as inhibitors. 0.28% of 200,000 active. AID 1379; also: % is scaled to controls: 0 for no effect and ±100 for the full control effect; nearly all actives have a fitted effect of over 60% in size
#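 Light output from Kinase-Glo luciferase with luciferin and 10 uM ATP in 50 mM imidazole pH 7.2, KCl, MgCl2, Tween 20, BSA; compound pin-delivered, 8-min ambient incubation, then luminescence read.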
# ELG1 genotox = induces genotoxicity in HEK293T cells with luciferase-tagged ELG1. HEK293T ELG1-luciferase reporter, luminescence, 16 h. Potency, µM (series often up to 46 µM), for inactives: at the top dose activity change, positive = activation, usual class: activators. 1.3% of 330,000 active. AID 504466; also: % of control where 0% means no effect; nearly all actives have a fitted effect of over 60% in size
#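 DMSO vehicle served as control against compound-treated ELG1-luciferase HEK293T cells; exposure lasted 16 hr at 37 °C and 5% CO2, followed by ONE-Glo luminescence detection after 30 min.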
# Starred values were filed as active, the others as inactive; u = inconclusive; x = no result given; [ ] = dose if it differs, or a comment. Calls follow the shape of the dose curve; as a rule, active = well fitted curve in the direction sought with a large enough effect; inconclusive = small, poorly fitted or top-dose-only effect, or another doubt; inactive = no such curve, though single readings can be large; an effect the other way counts as inactive or inconclusive. Potency is read from the fitted curve at half-maximal effect.
SMILES,Rab9 promoter act,NPC1 prom act,SMN2 splice up,FLuc counter,Luc counter,ELG1 genotox
CC(=O)c1cccc(NC(=O)c2ccco2)c1,0%,2%,-2%,0%,-8%,3%
Cc1ccccc1-c1nc(-c2ccc(NC(=O)c3ccc4c(c3)OCO4)cc2)no1,1%,21%,-14%,u,-19%,u
CC(NC(=O)C(=O)NN=C1CCCC1)c1ccccc1 (stereo not given),-4%,-2%,x,-2%,-1%,3%
COC(=O)c1cc(C(=O)N2CCN(c3cccc(C)c3C)CC2)cc([N+](=O)[O-])c1,-21%,-32%,-22%,2%,0%,-7%
CCOC(=O)Nc1ccc(Oc2ccccc2)cc1,u,u,7%,13µM*,-2%,18µM*
COc1ccc(NC(=O)CSc2nnc(C)n2C2CC2)cc1S(=O)(=O)N1CCOCC1,2%,-3%,x,-1%,x,-1%
COc1ccc(C(=O)NC(Cc2c[nH]c3ccccc23)C(=O)O)cc1 (stereo not given),-2%,-11%,x,19µM*,x,-2%
CC(=O)c1cn(CCOc2ccc(F)cc2)c2ccccc12,-13%,-10%,x,-4%,x,-1%
NC(=O)c1c(NC(=O)c2ccc([N+](=O)[O-])o2)sc2c1CCCC2,11%,15%,x,-15%,x,1%
S=c1[nH]nc(CSCCOc2ccc(Cl)cc2Cl)o1,2%,14%,x,21µM*,x,5%
CCOC(=O)N1CCN(C(=O)CNC(=O)c2nn(-c3ccc(OC)c(Cl)c3)c(=O)c3ccccc23)CC1,19%,6%,x,4.8µM*,x,1%
C=CCn1c(-c2cccc(OC)c2)nc2nc3ccccc3nc21,-1%,-1%,-10%,15µM*,-7%,-9%
NC(=O)C1CCN(C(=O)c2cccc(S(=O)(=O)N3CCCC3)c2)CC1,1%,-1%,x,12%,x,3%
Cc1cc(/C=C2\SC(=S)N(C)C2=O)c(C)n1-c1ccc(O)cc1,-26%,-15%,x,0.54µM*,x,u
COc1cccc(NC(=O)Nc2ccccc2Br)c1,u,24%,x,12µM*,-16%,7%
COC(=O)c1ccc(CNC(=O)CCc2c[nH]c3ccccc23)cc1,-2%,-1%,x,4%,x,7%
COc1cccc(NC(=O)c2cc3ccccc3o/c2=N\O)c1,0.71µM*,0.79µM*,x,0.54µM*,x,0.41µM*
CCCc1cnc(N2CCN(C(=S)NC)CC2)nc1,4.5µM*,u,x,17µM*,x,23µM*
Cc1ccc(CNC(=O)COC(=O)c2cccc(S(=O)(=O)N3CCCCC3)c2)cc1,-4%,-6%,x,u,x,1%
CCCCn1c(N)c(N(CC(C)C)C(=O)CC2CCCC2)c(=O)[nH]c1=O,-2%,-4%,x,10%,x,-4%
COc1ccc(C(=O)Nc2nc3ccccc3[nH]2)cc1OC,2.8µM*,2.8µM*,11µM*,15µM*,-2%,u
CN(C)c1ccc(N=Nc2ccc(C(=O)O)cc2)cc1,0.0002µM*,0.013µM*,x,0.24µM*,x,-6%
Cc1nn(-c2ccc(N3CCCCC3)nn2)c(C)c1CCC(=O)Nc1ccc(F)c(F)c1,2.5µM*,2.5µM*,x,5.4µM*,x,1%
Cc1cc(C)cc(NC(=O)CCc2c(C)nn(-c3ccc(N4CCCCC4)nn3)c2C)c1,u,u,x,4.8µM*,x,10%[9.26 µM]
COC(=O)CSc1ncnc2c(C)csc12,-2%,1%,x,u,x,-2%
SMILES,Rab9 promoter act,NPC1 prom act,SMN2 splice up,FLuc counter,Luc counter,ELG1 genotox
CCc1cc2c(=O)n(-c3ccccc3)cnc2s1,6%,-3%,7%,-10%,8%,7%
Cc1ccc(S(=O)(=O)/N=C(/NNC(=O)c2cccc(Cl)c2)c2ccccc2)cc1,u,u,x,15µM*,x,16µM*
COc1ccc(S(=O)(=O)N2CCCC2C(=O)n2nc(C)cc2C)cc1 (stereo not given),-9%,-4%,x,-2%,x,-9%
O=C1CC2C(CC(OC(=O)c3ccc(-c4ccccc4)cc3)C2CO)O1 (stereo not given),u,16%,u,12µM*,-5%,u
COc1cc(SC)ccc1C(=O)Nc1ccccn1,0.79µM*,0.79µM*,x,0.48µM*,x,u
COc1ccc(/C=N/NC(=O)c2cc[n+]([O-])cc2)cc1,-6%,-3%,x,u,x,2%
CCCNC(=O)CCC(=O)N1Cc2cccc(OC)c2Oc2ncccc21,x,x,x,3%,x,x
O=C(NNc1nc2c(F)cc(F)cc2s1)c1ccccc1,-3%,-1%,22%,4%,-1%,-1%
Nc1c(N2CCCCC2)c2ccccc2oc1=O,-2%,0%,-16%,-8%,-3%,0%
Cn1c(CNC(=O)OC(C)(C)C)nnc1SCC(=O)N1CCOCC1,-3%,1%,x,-2%,x,-1%
COc1cc(NC(=O)c2cccs2)c(C(=O)OCC(=O)NC(=O)NC(C)(C)C)cc1OC,-5%,-2%,-14%,-5%,0%,-5%
Cc1cc(/C(N)=N/OC(=O)Nc2ccc(Cl)cc2)no1,u,10%,x,19µM*,x,u
COc1cc(-c2cc3n(C)c(C)c(CCC(=O)NC4CCC(C)CC4)c(=O)n3n2)cc(OC)c1OC (stereo not given),x,x,x,1%,x,x
CC1=Nc2ccccc2/C1=C/c1c(N)n2c(S(=O)(=O)CC(C)C)nsc2nc1=O,-5%,2%,-20%,17µM*,4%,2%
Cc1cc(C)n(CC(O)Cn2ccc3ccccc32)n1 (stereo not given),0%,2%,0%,2%,18%,-1%
COc1ccccc1C(=O)NNC(=O)c1cccc(O)c1,u,u,x,12µM*,x,u
CCOC(=O)C1CCCN(C(=O)CCS(=O)(=O)c2cc3c(cc2Cl)NC(=O)CO3)C1 (stereo not given),x,x,x,-13%,x,x
OCC1CCCN(C(=S)Nc2ccc(Oc3ccccc3)cc2)C1 (stereo not given),1.8µM*,u,x,13µM*,2%,17%
CC(=O)Cn1cnc2sc(-c3ccccc3)cc2c1=O,4.5µM*,3.2µM*,20µM*,9.5µM*,-4%,13µM*
Nc1nc(Nc2ccccc2F)sc1C(=O)c1ccc(Cl)cc1,x,x,14µM*,15µM*,x,x
CCCc1ccc(OCc2ccc(C(=O)NN)o2)c(OC)c1,u,2.2µM*,x,-16%,x,12%
O=C(SCc1cccc2ccccc12)c1ccc(Cl)cc1,x,x,-5%[9.22 µM],x,0%[7.66 µM],x
O=C(Nc1ccccc1)C(=O)Nc1ccc2c(c1)N(C(=O)C1CC1)CCC2,1.1µM*,1.1µM*,x,3.4µM*,x,1.6µM*
COc1cccc(/C=N/NC(=O)c2ccc(N3CCCC3=O)cc2)c1,-8%,-24%,x,u,x,0%
CC1(C)Cc2c(sc(NC(=O)c3ccc(Br)o3)c2C#N)CO1,3.5µM*,2.5µM*,13µM*,2.4µM*,-1%,22%
O=C(CCN1C(=O)/C(=C\c2ccco2)SC1=S)Nc1ccc(C(=O)O)c(O)c1,-1%,0%,x,11µM*,x,0%[9.26 µM]

# Source: PubChem BioAssay
